# Results: PubChem BioAssay (NCI)
# About 83,000 compounds went through this panel and 20% of them were active in at least one assay; those are over-represented in the sample as a whole.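 Values shown are percent growth following 48 h exposure of cells in 96-well plates to a single concentration of compound; below 10 was considered active.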 Unmarked numbers belong to inactive results. The source made the active and inactive calls.
# Legend:
# Experiment in all cases: NCI-60 one-dose screen, 48 h (100 = growth as untreated, 0 = no growth, -100 = all killed)
# Conditions in all cases: 10 µM unless noted
# SR leukemia = test system: SR leukemia
# RPMI-8226 leukemia = test system: RPMI-8226 leukemia
# OVCAR-8 ovarian = test system: OVCAR-8 ovarian
# OVCAR-5 ovarian = test system: OVCAR-5 ovarian
# OVCAR-4 ovarian = test system: OVCAR-4 ovarian
# SK-OV-3 ovarian = test system: SK-OV-3 ovarian
# IGROV1 ovarian = test system: IGROV1 ovarian
# OVCAR-3 ovarian = test system: OVCAR-3 ovarian
# HS 578T breast = test system: HS 578T breast
# NCI/ADR-RES ovarian = test system: NCI/ADR-RES ovarian
# T-47D breast = test system: T-47D breast
# BT-549 breast = test system: BT-549 breast
# MDA-MB-435 melanoma = test system: MDA-MB-435 melanoma
# SW-620 colon = test system: SW-620 colon
# MCF7 breast = test system: MCF7 breast
# HCT-116 colon = test system: HCT-116 colon
# HCC-2998 colon = test system: HCC-2998 colon
# KM12 colon = test system: KM12 colon
SMILES,growth (SR leukemia),growth (RPMI-8226 leukemia),growth (OVCAR-8 ovarian),growth (OVCAR-5 ovarian),growth (OVCAR-4 ovarian),growth (SK-OV-3 ovarian),growth (IGROV1 ovarian),growth (OVCAR-3 ovarian),growth (HS 578T breast),growth (NCI/ADR-RES ovarian),growth (T-47D breast),growth (BT-549 breast),growth (MDA-MB-435 melanoma),growth (SW-620 colon),growth (MCF7 breast),growth (HCT-116 colon),growth (HCC-2998 colon),growth (KM12 colon)
O=S(=O)(CCN1CCOCC1)Nc1cc(-c2ccc3ncnc(Nc4ccc(F)c(Cl)c4)c3c2)cnc1Cl,18.8%,9.83% (active),16.1%,12.1%,11.5%,-25.4% (active),-24.1% (active),-8.19% (active),-18.3% (active),48.6%,-32.6% (active),-9.24% (active),6.92% (active),30.4%,13.6%,18.9%,17.4%,20.8%
CCc1cccc(C)c1NC(=O)c1sc2nc3c(cc2c1N)CCCCC3,14.4%,12.2%,28.9%,45%,63.9%,36.9%,46.5%,3.96% (active),36%,14.2%,46.7%,58.3%,-16.9% (active),23.8%,18.9%,21.1%,54.7%,23%
O=C(Nc1ccc(F)cc1)Nc1ccc(Cl)c([N+](=O)[O-])c1,31.8%,-28% (active),17.8%,44.3%,16.5%,34%,22.4%,10.1%,55.8%,14.1%,6.68% (active),42.4%,21.1%,19%,7.97% (active),7.12% (active),20.2%,12.4%
C=C1C(=O)O[C@H]2[C@H]1CC/C(COC(=O)n1ccnc1C)=C\CC[C@@]1(C)O[C@@H]21,86.6%,100%,91.4%,101%,99.3%,85.4%,97.7%,73.7%,98%,96.3%,85%,97.3%,99.5%,85%,87.8%,89%,103%,103%
Cc1cn(-c2nc3c(c(NCc4ccccc4)n2)COCC3)c2cccc(C(N)=O)c12,50.8% [0.5 µM],-15.3% [0.5 µM] (active),58.1% [0.5 µM],70.8% [0.5 µM],58.8% [0.5 µM],111% [0.5 µM],82.3% [0.5 µM],91.5% [0.5 µM],83.5% [0.5 µM],86% [0.5 µM],62.7% [0.5 µM],89% [0.5 µM],63.9% [0.5 µM],86.1% [0.5 µM],35.5% [0.5 µM],11.4% [0.5 µM],69.9% [0.5 µM],63.2% [0.5 µM]
COc1cc(NC(=O)c2cc(OC)c3ccn(C)c3c2)cc2c1C[C@]1(C)CC[C@@H](O)C(C)(C)[C@H]1O2,19.2%,-16.6% (active),75.8%,81.4%,84.6%,53%,68%,80.7%,10.2%,82.6%,57.5%,36.9%,64%,57.7%,38.5%,43.6%,74.6%,65.3%
O=C(Cn1c2ccccc2c2ccncc21)N/N=C\c1ccc2ccccc2c1,33.5%,-1.73% (active),14.2%,75.2%,-11% (active),36%,43.1%,-37.1% (active),38.2%,27.2%,35%,52.5%,24.5%,26.4%,11.7%,-41.7% (active),74.5%,36%
COc1ccc(-c2ccc(NC(=O)Nc3cccc(C(F)(F)F)c3)c(C)n2)cc1,36.3%,22.6%,61.9%,83%,42.9%,82.1%,91.3%,41.9%,88.9%,53.2%,26.5%,66.4%,69.6%,81%,41.5%,26.9%,81.1%,45.6%
Cc1nccc2c3ccc(OCc4cn(Cc5ccc(Br)cc5)nn4)cc3n(CCCc3ccccc3)c12,77.8%,72.9%,60.8%,106%,50.9%,81.6%,77.4%,82.1%,66.9%,78.8%,93.3%,88.2%,96.7%,97.8%,75.2%,63.6%,84.7%,92.6%
O=S(c1ccccc1)c1ccc2nnnn2n1 (stereo not drawn),85.2%,95.7%,108%,110%,111%,114%,75.8%,83.8%,97.7%,106%,91.7%,98.1%,108%,59.9%,86.3%,60.7%,113%,98.2%
Cc1ccc(=O)n(-c2ccc(Br)cc2F)c1,108%,101%,99%,105%,97.3%,90.4%,97.6%,109%,100%,104%,93.7%,94.5%,100%,103%,92.6%,105%,106%,103%
CCCCCC/C=N/Nc1ccc([N+](=O)[O-])cn1,89.4%,105%,110%,100%,118%,81.1%,105%,103%,108%,102%,88.4%,96.2%,101%,102%,90.7%,84.7%,85.9%,99.5%
c1ccc(CNCCN(CCNCc2ccccn2)Cc2ccc3ccccc3c2)nc1,2.45% (active),10.6%,11.1%,0.822% (active),0.169% (active),-26% (active),7.31% (active),1.32% (active),41.3%,-13% (active),-4.67% (active),30.3%,11.4%,13%,3.36% (active),-9.29% (active),-18.3% (active),12.5%
CC1=C2C(=C[C@@](C)(CO)[C@@H]2OC(=O)N(C)CCN(C)C(=O)OC(C)(C)C)C(=O)[C@](C)(O)C12CC2,50.6%,48%,36.6%,19.2%,43.8%,35.3%,9.25% (active),3.63% (active),93.9%,10.7%,45.2%,56.8%,72.6%,71.3%,34.8%,15.9%,75.8%,74%
COc1ccc(-c2c(NC(=O)Nc3ccc(Cl)c(C(F)(F)F)c3)cnn2-c2ccc(S(N)(=O)=O)cc2)cc1,7.38% (active),19.9%,28.5%,60.6%,32.8%,68.4%,33.1%,25.4%,49.6%,89.9%,16.9%,39.3%,24.3%,38.2%,11.5%,14.5%,28.5%,29.6%
COc1ccc2c(-c3ccc(F)cc3)c(C#N)c(=NC(C)=O)oc2c1,13.7%,12.3%,50.2%,103%,92.5%,44.6%,54%,18.2%,42.9%,31.2%,55.8%,29.1%,-3.09% (active),23%,21.4%,25%,60.3%,30.3%
